Source: PubChem
POLK inh: qHTS for Inhibitors of Polymerase Kappa; Potency, µM (doses to about 107 µM), hits mostly inhibitors; purified Pol kappa, fluorescent DNA synthesis assay, 10 min; DNA polymerase kappa (Homo sapiens), Q9UBT6; 400,000 compounds, 0.53% hits
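Inhibition of 10 nM Pol kappa is measured by a fluorescent read-out at 0 and 10 min following addition of 50 nM substrate (final), with a 15-min room-temperature compound preincubation.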
POLB inh: qHTS Assay for Inhibitors of DNA Polymerase Beta; P06746; Pol beta primer extension/strand displacement, fluorescence kinetic; Potency, µM (highest dose often 114 µM), usual class: inhibitors; 340,000 compounds, 1.3% hits
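Pol beta (10 nM) and compounds were preincubated 15 min at room temperature, then 50 nM substrate (final) started primer extension/strand displacement. Reads were taken at 0 and 10 min; concentration-response data were fitted to a four-parameter Hill equation.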
Pol eta inh: qHTS for Inhibitors of Polymerase Eta; recombinant Pol eta, fluorescent DNA replication assay; AID 588591, 2011; DNA polymerase eta (Homo sapiens), Q9Y253; Potency, µM (highest dose often 114 µM), usual class: inhibitors; 390,000 compounds, 1.2% hits
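Pol eta at 10 nM preincubated with compounds 15 min at room temperature; reaction started with fluorescent substrate (50 nM final) and read kinetically at 0 and 10 min.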
WRN inhibitor: qHTS for Inhibitors of WRN Helicase; WRN helicase unwinding, fluorescent forked duplex, kinetic; 360,000 compounds, 0.46% hits; AID 651768, 2012; Potency, µM (top dose mostly 114 µM), hits mostly inhibitors; note: nearly all actives have a fitted effect of over 55% in size
Target sequence (Q14191 whole entry, looked up): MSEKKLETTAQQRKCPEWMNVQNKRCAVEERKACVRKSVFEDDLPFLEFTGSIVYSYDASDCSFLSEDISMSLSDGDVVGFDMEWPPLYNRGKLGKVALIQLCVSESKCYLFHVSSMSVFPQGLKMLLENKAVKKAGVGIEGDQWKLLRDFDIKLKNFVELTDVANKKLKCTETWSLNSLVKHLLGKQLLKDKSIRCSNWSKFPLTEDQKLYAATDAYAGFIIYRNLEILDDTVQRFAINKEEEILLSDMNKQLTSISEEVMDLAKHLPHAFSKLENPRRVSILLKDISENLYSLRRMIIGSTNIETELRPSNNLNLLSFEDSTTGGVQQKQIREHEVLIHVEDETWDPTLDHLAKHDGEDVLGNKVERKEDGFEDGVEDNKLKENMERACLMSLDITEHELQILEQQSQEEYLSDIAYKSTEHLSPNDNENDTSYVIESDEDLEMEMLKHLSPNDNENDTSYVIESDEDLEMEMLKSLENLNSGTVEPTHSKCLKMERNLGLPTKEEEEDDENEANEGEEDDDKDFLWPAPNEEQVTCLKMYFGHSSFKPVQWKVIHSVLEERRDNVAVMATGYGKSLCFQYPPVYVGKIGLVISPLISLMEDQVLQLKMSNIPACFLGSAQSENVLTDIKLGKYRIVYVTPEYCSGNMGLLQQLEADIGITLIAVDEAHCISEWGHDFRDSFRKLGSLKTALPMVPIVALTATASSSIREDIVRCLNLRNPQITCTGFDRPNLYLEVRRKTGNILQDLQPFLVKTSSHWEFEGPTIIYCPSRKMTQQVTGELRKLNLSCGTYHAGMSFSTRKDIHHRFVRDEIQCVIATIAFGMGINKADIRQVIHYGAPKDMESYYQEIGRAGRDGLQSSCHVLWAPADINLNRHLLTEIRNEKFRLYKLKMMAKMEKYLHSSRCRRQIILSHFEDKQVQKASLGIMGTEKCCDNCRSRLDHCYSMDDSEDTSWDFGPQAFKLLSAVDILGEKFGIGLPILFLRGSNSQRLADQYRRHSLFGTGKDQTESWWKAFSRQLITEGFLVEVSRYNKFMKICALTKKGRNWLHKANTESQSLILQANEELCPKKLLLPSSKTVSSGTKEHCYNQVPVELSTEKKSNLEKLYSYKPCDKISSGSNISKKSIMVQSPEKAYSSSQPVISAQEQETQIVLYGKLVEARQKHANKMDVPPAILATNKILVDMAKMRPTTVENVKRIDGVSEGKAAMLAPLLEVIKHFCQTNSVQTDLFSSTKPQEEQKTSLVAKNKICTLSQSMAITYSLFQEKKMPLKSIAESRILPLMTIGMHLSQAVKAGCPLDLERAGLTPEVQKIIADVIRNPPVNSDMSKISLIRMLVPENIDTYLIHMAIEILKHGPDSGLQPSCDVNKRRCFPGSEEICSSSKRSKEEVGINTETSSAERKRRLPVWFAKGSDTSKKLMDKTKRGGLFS
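WRN at 20 nM final was preincubated with compound for 15 min at room temperature; reaction started with 100 nM forked duplex oligonucleotide carrying fluorophore and quencher plus 2 mM ATP (final). Unwinding followed kinetically by red fluorescence (ex 525/em 598 nm).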
POLI inh: qHTS for Inhibitors of Polymerase Iota. DNA polymerase iota (Homo sapiens), Q9UNA4. Pol iota fluorescent replication assay, 10 min. Potency, µM (top dose mostly 115 µM), most hits filed as inhibitors. 390,000 compounds, 1% hits
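Fluorescent replication assay read twice, at 0 min and 10 min after adding 50 nM (final) substrate. Enzyme (10 nM) and compounds were first incubated 15 min at room temperature; enzyme-free buffer wells were negative controls.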
Numbers stand for hits; 0 = inactive; ? = inconclusive; - = not tested or not shown; [ ] = dose if it differs, or a comment. A selection: hits, their analogues and other compounds. The true share with any hit is near 2.3%. Calls come from the whole dose curve; as a rule, active = well fitted curve in the direction sought with a large enough effect; inconclusive = small, poorly fitted or top-dose-only effect, or another doubt; inactive = no such curve, though single readings can be large; an effect the other way counts as inactive or inconclusive.

SMILES	POLK inh	POLB inh	Pol eta inh	WRN inhibitor	POLI inh
Cc1ccc(C(=O)Nc2ccc3c4c(cccc24)CC3)cc1[N+](=O)[O-]	0	0	0	0	0
CC1(OC(=O)c2ccco2)C(=O)C=C2C=C(C3CC3)OC=C2C1=O (stereo unspecified)	79µM	-	45µM	?	?
COc1ccc(C2(CNC(=O)C(=O)Nc3ccc(F)cc3)CCCC2)cc1OC	0	0	0	-	0
O=C(NCc1ccccc1)c1ccc(NC(=O)C2CCCCC2)cc1	0	-	0	0	0
COC(=O)c1c(-c2cccs2)csc1NC(=O)COc1ccc(C(C)C)cc1	0	0	-	-	0
COc1ccc(-n2c(Cc3cccn3C)nnc2SCC(=O)NCc2ccco2)cc1	?	40µM	0	0[11.6 µM]	?
Cc1nc2c(C(=O)N(C)Cc3ccccc3)c[nH]n2c(=O)c1Cc1ccc(Cl)cc1	89µM	?	0	-	50µM
COc1ccc(C)cc1NC(=O)c1ccc2c(c1)nnn2C1CCCC1	0	0	0	-	0
O=C(O)c1cc(N/N=C/c2ccc(OCc3ccccc3)cc2)ccc1Cl	0	50µM	0	0	0
COc1ccc2cc3cc(C(=O)NCc4ccco4)oc3nc2c1	?	22µM	16µM	?	?
CC(C)(C)c1ccc(C(=O)CCCN2CCC(OC(c3ccccc3)c3ccccc3)CC2)cc1	0	-	-	-	-
COc1ccc2c(c1)Cc1sc(NC(=O)c3ccccc3C)nc1-2	0	0	-	-	3.5µM
CSc1ccccc1NC(=O)c1cc2c(=O)n3ccccc3nc2s1	0	0	0	?	0
COc1ccc(-c2noc(-c3ccc(N4CCC(C)CC4)c([N+](=O)[O-])c3)n2)cc1OC	?	79.4µM	0	-	0
COc1ccc(CCn2c(-c3ccccc3)nc3c(c(=O)c4ccccc4n3C)c2=O)cc1	-	0	-	-	-
CCOC(=O)c1c(-c2ccco2)csc1NC(=O)CSc1nnc(N)s1	?	28µM	?	0	35µM
Nc1ccc2c(c1)C(=O)c1ccccc1-2	0	-	0	0	0
CCOc1ccc(N=Nc2c(=O)[nH]n3c(=O)c4c([nH]c23)CCCC4)cc1	0	50µM	0	0	0
CC[N+](CC)(CC)c1ccc(/C=C/c2ccc3ccccc3n2)cc1	45µM	-	-	-	0
Cc1ccc(/C=C2\SC(=S)N(CCCC(=O)Nc3ccccc3C(=O)O)C2=O)cc1	0	0	?	0	0
CC1CCN(S(=O)(=O)c2ccc(NC(=O)Cn3nnc(-c4ccccc4)n3)cc2)CC1	0	40µM	0	0	?
c1csc(-c2nn3c(-c4ccncc4)nnc3s2)c1	-	0	-	-	-
COc1ccc(CNC(=O)c2cc3c(s2)-c2c(C)cccc2OC3)cc1	0	14µM	0	-	?
CC1=C(c2ccc(C(C)C)cc2)S(=O)(=O)N=C1N1CCN(C(=O)c2ccco2)CC1	?	0	0	0	50µM
CCCCCCc1c(C)c2ccc(OCC(=O)N3CCC[C@H]3C(=O)O)c(C)c2oc1=O	0	0	79µM	0	89µM
SMILES	POLK inh	POLB inh	Pol eta inh	WRN inhibitor	POLI inh
Cc1ccc(OCCSc2nc(-c3ccccc3C)nc3cc(=O)[nH]n23)cc1Cl	?	?	89µM	-	?
COc1ccc(N2CCN(C(=O)c3ccc(NC(=O)C4=CSCCO4)cc3)CC2)cc1	0	0	0	0[11.6 µM]	35µM
COc1cccc(NC(=O)CSc2nnc(-c3ccco3)c(-c3ccco3)n2)c1	50µM	?	20µM	45µM	?
CN(C)C(=O)Nc1ccc(Oc2ccc(Cl)cc2)cc1	0	-	-	-	-
Cc1noc(C)c1C(=O)OCC(=O)Nc1ncc(Cl)c(C)c1Cl	0	-	20µM	0[11.6 µM]	?
Cc1ccc(/C=C2\Oc3c(ccc(O)c3CN3CCN(CCO)CC3)C2=O)cc1	0	0	0	0	0
O=C1CSC(=S)N1/N=C/c1ccc(Cl)c([N+](=O)[O-])c1	-	22µM	-	-	-
COc1ccc2c(c1)c(CC(=O)NCc1cc([N+](=O)[O-])ccc1O)c(C)n2C(=O)c1ccc(Cl)cc1	0	40µM	45µM	?	?
Oc1c(C(c2ccccc2)N2CCN(c3cccc(Cl)c3)CC2)sc2nc(-c3ccco3)nn12 (stereo unspecified)	0	0	0	-	0
COc1cccc(-c2csc(-c3c(N)c(C(=O)c4ccccc4)n4ccccc34)n2)c1	0	0	-	-	0
Cc1ccc(-c2nn(-c3ccccc3)cc2C=C2SC(=S)N(CCS(=O)(=O)O)C2=O)cc1	-	-	-	20µM	-
Cc1ccc(C(=O)ONc2ccc(N=NC(=O)c3ccccc3O)cc2)cc1	0	0	8.9µM	0	0
O=C(O)c1cc(NCc2cc(O)ccc2O)ccc1O	50µM	-	-	-	18µM
O=C(COc1ccccc1C(=O)Nc1ccccc1)Nc1ccccc1F	0	-	-	-	?
CSc1ccccc1NC(=O)COC(=O)/C=C/c1ccco1	0	-	?	?	?
O=[N+]([O-])c1cc(-c2ccc(/C=N\n3cnnc3)o2)cc([N+](=O)[O-])c1	?	56µM	?	0	22µM
COc1cc(OC)cc(C(=O)O/N=C(\N)c2ccccn2)c1	0	0	0	0	0
CCc1ccc(OCC(=O)NNC(=S)NC(=O)C2CC2)c(Br)c1	0	0	0	0	0
COc1ccc(NC(=O)C(NC(=O)C2CCC(C)CC2)C(C)C)cc1 (stereo unspecified)	0	0	0	-	0
COc1ccc(/C=C2\SC(=S)N(CCC(=O)Nc3ccc(C(=O)O)cc3)C2=O)cc1OC	0	?	32µM	0	0
CC1CCN(C(=O)COC(=O)c2ccc(Br)o2)CC1	0	0	0	0	0
CN(C)CCCOc1c2ccccc2n(Cc2ccccc2)[n+]1[O-]	0	-	-	-	-
Cc1cccc2c1-c1sc(C(=O)NCCc3ccc(Cl)cc3)cc1CO2	0	8.9µM	0	-	?
Cn1cnc(S(=O)(=O)N2CCCC(C(=O)NCc3ccccc3)C2)c1 (stereo unspecified)	0	0	0	-	0
O=C(O)CCC1CCCC1	0	-	-	-	-
CC(/C=N/NC(=O)CN1CCN(Cc2ccc(Cl)cc2)CC1)=C\c1ccco1	?	0	0	0	0
Cc1ccc(-c2nnc(SC(C)C(=O)NCc3ccco3)n2C)cc1 (stereo unspecified)	0	-	-	-	0
COc1cc(/C=C2/C(=O)N(c3ccc(Br)cc3)N=C2C)cc(OC)c1OC	0	0	0	0	?
COC(=O)/C=C\C(C#N)(C#N)N=Cc1ccc(OC)cc1	0	-	0	56µM	0
